The text below walks through data of paper PMC4081100, “A DNA-binding-site landscape and regulatory network analysis for NAC transcription factors in Arabidopsis thaliana”.

Common to all, as to assay: universal protein binding microarray (PBM); transcription factors of Arabidopsis thaliana; high values mean tight binding
In one assay the target is T1, GST-ANAC092(1-176) (Arabidopsis thaliana, UniProt Q9FKA0 1-176).
T1 sequence: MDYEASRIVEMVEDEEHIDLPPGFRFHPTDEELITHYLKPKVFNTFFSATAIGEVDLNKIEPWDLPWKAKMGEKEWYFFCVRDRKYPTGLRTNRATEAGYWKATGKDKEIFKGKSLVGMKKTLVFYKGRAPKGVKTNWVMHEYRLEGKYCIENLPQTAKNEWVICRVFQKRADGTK
To be noted: protein: recombinant; tags: GST; chain copies: 2; dsDNA, one strand shown. In a few lines: (§1)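 Binding is expressed as the normalised enrichment score (E-score). Proteins carrying a GST tag, whether NAC-domain, full-length or DNA-binding-domain forms, were induced in cells, and zinc acetate was added for zinc-finger proteins. After purification on glutathione–Sepharose 4B and quantification by A280 or anti-GST western blot, each was applied in duplicate at 200 to 500 nM final to custom all-10-mer Agilent 4 × 180K arrays made double-stranded by primer extension. Gapped and ungapped 8-mers were scored.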

The next assay has as its target T2, GST-ANAC019 NAC domain (Arabidopsis thaliana, UniProt Q9C932 14-162).
T2 sequence: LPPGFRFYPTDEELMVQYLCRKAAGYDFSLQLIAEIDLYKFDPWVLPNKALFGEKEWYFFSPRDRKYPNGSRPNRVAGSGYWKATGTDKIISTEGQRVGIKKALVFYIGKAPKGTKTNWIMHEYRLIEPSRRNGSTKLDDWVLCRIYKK
To be noted: protein: recombinant; tags: GST; chain copies: 2; dsDNA, one strand shown. In a few lines: as §1

The target in a further assay is T3, GST-ANAC055(1-171) (Arabidopsis thaliana, UniProt Q9LDY8 1-171).
T3 sequence: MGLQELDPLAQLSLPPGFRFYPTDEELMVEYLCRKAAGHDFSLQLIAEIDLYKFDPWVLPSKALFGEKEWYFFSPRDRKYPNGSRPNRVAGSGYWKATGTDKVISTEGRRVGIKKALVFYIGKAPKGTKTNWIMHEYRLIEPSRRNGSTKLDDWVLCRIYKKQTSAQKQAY
To be noted: protein: recombinant; tags: GST; chain copies: 2; dsDNA, one strand shown. In a few lines:
as §1

The target of a further assay is T4, GST-ATAF1 NAC domain (Arabidopsis thaliana, UniProt Q39013 7-158).
T4 sequence: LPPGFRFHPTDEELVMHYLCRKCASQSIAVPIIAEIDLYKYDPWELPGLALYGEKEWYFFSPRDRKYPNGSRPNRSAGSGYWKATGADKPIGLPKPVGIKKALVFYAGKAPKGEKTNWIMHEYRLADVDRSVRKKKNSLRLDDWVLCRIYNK
To be noted: protein: recombinant; tags: GST; chain copies: 2; dsDNA, one strand shown. The method, boiled down: as §1

The target of assay [1] is T5, GST-ANAC092(1-285) full length (Arabidopsis thaliana, UniProt Q9FKA0 1-285).
T5 sequence: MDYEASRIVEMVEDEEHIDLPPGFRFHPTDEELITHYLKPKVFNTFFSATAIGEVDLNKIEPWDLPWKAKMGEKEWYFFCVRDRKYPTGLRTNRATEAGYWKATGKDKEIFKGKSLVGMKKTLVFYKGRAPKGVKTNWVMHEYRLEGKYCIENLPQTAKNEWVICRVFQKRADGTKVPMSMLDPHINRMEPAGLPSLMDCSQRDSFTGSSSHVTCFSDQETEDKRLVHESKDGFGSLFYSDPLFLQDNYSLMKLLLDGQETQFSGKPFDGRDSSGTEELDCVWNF
To be noted: protein: recombinant; tags: GST; chain copies: 2; dsDNA, one strand shown. In a few lines:
as §1

The next assay concerns the target T6, GST-NAP(1-166) (Arabidopsis thaliana, UniProt O49255 1-166).
T6 sequence: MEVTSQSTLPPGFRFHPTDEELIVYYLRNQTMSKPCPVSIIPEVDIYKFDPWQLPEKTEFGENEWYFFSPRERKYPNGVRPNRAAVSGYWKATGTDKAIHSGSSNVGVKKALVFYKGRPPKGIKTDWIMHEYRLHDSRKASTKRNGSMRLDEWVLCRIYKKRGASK
To be noted: protein: recombinant; tags: GST; chain copies: 2; dsDNA, one strand shown. In a few lines:
as §1

A further assay concerns the target T7, GST-NST2(1-184) (Arabidopsis thaliana, UniProt Q9M274 1-184).
T7 sequence: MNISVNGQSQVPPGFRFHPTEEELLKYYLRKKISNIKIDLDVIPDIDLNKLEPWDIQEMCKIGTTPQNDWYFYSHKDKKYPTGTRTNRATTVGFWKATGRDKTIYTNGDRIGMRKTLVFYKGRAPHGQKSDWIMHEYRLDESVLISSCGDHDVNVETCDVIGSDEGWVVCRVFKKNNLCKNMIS
To be noted: protein: recombinant; tags: GST; chain copies: 2; dsDNA, one strand shown. In a few lines:
as §1

In the next assay the target is T8, GST-SND1(1-203) (Arabidopsis thaliana, UniProt Q9LPI7 1-203).
T8 sequence: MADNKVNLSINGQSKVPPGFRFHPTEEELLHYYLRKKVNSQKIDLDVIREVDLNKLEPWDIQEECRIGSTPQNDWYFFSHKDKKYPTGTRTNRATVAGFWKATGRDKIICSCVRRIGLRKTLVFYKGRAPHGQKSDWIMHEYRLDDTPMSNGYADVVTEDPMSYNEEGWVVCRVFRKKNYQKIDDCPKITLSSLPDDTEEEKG
To be noted: protein: recombinant; tags: GST; chain copies: 2; dsDNA, one strand shown. In a few lines: as §1

The next assay has as its target T9, GST-VND3 NAC domain (Arabidopsis thaliana, UniProt Q9FH59 12-162).
T9 sequence: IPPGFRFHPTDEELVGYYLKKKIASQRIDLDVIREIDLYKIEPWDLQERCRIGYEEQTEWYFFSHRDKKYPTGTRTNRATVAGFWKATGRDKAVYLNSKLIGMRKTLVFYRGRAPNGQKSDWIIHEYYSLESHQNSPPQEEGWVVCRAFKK
To be noted: protein: recombinant; tags: GST; chain copies: 2; dsDNA, one strand shown. In a few lines: as §1

For another assay, the target named is T10, GST-VND7 NAC domain (Arabidopsis thaliana, UniProt Q9C8W9 9-158).
T10 sequence: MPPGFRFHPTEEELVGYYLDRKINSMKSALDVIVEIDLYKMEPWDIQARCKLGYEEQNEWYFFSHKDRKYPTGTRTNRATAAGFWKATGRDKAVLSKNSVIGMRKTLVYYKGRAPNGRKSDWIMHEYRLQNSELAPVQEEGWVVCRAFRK
To be noted: protein: recombinant; tags: GST; chain copies: 2; dsDNA, one strand shown. In a few lines: as §1

The target in another assay is GST-WRKY1(266-371) (Arabidopsis thaliana, UniProt Q9SI37 266-371). To be noted: protein: recombinant; tags: GST; dsDNA, one strand shown. In a few lines:
as §1

The next assay addresses GST-NTL6(1-168) (Arabidopsis thaliana, UniProt Q9SCK6 1-168). To be noted: protein: recombinant; tags: GST; chain copies: 2; dsDNA, one strand shown. In a few lines: as §1
The next assay deals with T11, GST-NTL8 NAC domain (Arabidopsis thaliana, UniProt Q9XIN7 14-156).
T11 sequence: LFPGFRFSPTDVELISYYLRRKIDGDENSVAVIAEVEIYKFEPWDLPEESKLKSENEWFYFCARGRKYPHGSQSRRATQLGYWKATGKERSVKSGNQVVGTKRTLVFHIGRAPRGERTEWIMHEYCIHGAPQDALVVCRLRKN
To be noted: protein: recombinant; tags: GST; chain copies: 2; dsDNA, one strand shown. In a few lines:
as §1

GST-WRKY1(266-371), sequence (Q9SI37 266-371): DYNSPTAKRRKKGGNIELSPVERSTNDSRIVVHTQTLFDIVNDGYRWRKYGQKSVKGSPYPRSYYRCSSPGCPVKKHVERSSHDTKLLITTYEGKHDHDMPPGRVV
GST-NTL6(1-168), sequence (Q9SCK6 1-168): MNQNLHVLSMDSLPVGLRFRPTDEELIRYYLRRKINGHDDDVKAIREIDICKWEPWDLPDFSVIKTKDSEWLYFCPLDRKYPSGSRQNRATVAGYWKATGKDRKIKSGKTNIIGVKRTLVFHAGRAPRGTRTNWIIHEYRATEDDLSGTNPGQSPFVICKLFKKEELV

With GTACGGCA, the binding signal is 0.395 E-score in the assay with GST-ANAC092(1-176); 0.451 E-score in the assay with GST-ANAC019 NAC domain; 0.362 E-score in the assay with GST-ANAC055(1-171); 0.385 E-score with GST-ATAF1 NAC domain; 0.439 E-score in assay [1]; 0.342 E-score with GST-NAP(1-166). The binding signal with GST-NST2(1-184) turned out to be 0.178 E-score; with GST-SND1(1-203), 0.236 E-score; with GST-VND3 NAC domain it was 0.424 E-score; with GST-VND7 NAC domain it was 0.425 E-score; with GST-WRKY1(266-371) it was 0.0953 E-score.

For the sequence CTTTCTTC, the binding signal stood at 0.137 E-score with GST-ANAC092(1-176); 0.295 E-score with GST-NTL6(1-168); 0.117 E-score in the assay with GST-ATAF1 NAC domain; 0.21 E-score in [1]; 0.0839 E-score with GST-NAP(1-166); 0.0636 E-score with GST-NST2(1-184). Further, the binding signal came out at 0.41 E-score in the assay with GST-NTL8 NAC domain; 0.181 E-score with GST-SND1(1-203); 0.074 E-score with GST-VND3 NAC domain; 0.0647 E-score in the assay with GST-VND7 NAC domain; 0.156 E-score in the assay with GST-WRKY1(266-371).

As for GTAAGTAA, the binding signal was found to be 0.246 E-score with GST-ANAC092(1-176); 0.474 E-score in the assay with GST-NTL6(1-168); 0.0906 E-score with GST-ANAC019 NAC domain; 0.199 E-score in the assay with GST-ANAC055(1-171); 0.245 E-score with GST-ATAF1 NAC domain; 0.334 E-score in assay [1]. Also, the binding signal with GST-NST2(1-184) was found to be 0.239 E-score; with GST-NTL8 NAC domain it was 0.195 E-score; with GST-SND1(1-203) it was 0.307 E-score; with GST-VND3 NAC domain, 0.279 E-score; in the assay with GST-VND7 NAC domain, 0.186 E-score; in the assay with GST-WRKY1(266-371), 0.122 E-score.

Take GAGACGTA: the binding signal was 0.194 E-score with GST-ANAC092(1-176); 0.432 E-score with GST-ANAC019 NAC domain; 0.395 E-score in the assay with GST-ANAC055(1-171); 0.411 E-score in the assay with GST-ATAF1 NAC domain; 0.331 E-score in assay [1]; 0.396 E-score with GST-NAP(1-166). In addition, the binding signal in the assay with GST-NST2(1-184) stood at 0.236 E-score; with GST-SND1(1-203) it was 0.322 E-score; in the assay with GST-VND3 NAC domain, 0.418 E-score; with GST-VND7 NAC domain, 0.413 E-score; with GST-WRKY1(266-371) it was 0.0734 E-score.

TAGCGTGA: the binding signal in the assay with GST-ANAC092(1-176) was found to be 0.441 E-score; in the assay with GST-NTL6(1-168) it was 0.0555 E-score; with GST-ANAC019 NAC domain it was 0.209 E-score; with GST-ANAC055(1-171), 0.114 E-score; with GST-ATAF1 NAC domain it was 0.17 E-score; in assay [1] it was 0.454 E-score. The binding signal with GST-NST2(1-184) is 0.228 E-score; in the assay with GST-SND1(1-203), 0.42 E-score; in the assay with GST-VND3 NAC domain, 0.242 E-score; with GST-VND7 NAC domain it was 0.191 E-score; in the assay with GST-WRKY1(266-371), 0.0738 E-score.

Take CGTGGTCA: the binding signal was determined as 0.128 E-score with GST-ANAC092(1-176); 0.189 E-score in the assay with GST-ANAC019 NAC domain; 0.0851 E-score with GST-ANAC055(1-171); 0.0537 E-score in the assay with GST-ATAF1 NAC domain; 0.195 E-score in assay [1]; 0.0883 E-score in the assay with GST-SND1(1-203). Further, the values for the binding signal with GST-VND3 NAC domain, in the assay with GST-VND7 NAC domain and with GST-WRKY1(266-371) were 0.164 E-score, 0.128 E-score and 0.431 E-score, respectively.

Turning to GCACGTCA, the binding signal with GST-ANAC092(1-176) worked out at 0.449 E-score; with GST-ANAC019 NAC domain, 0.421 E-score; in the assay with GST-ANAC055(1-171), 0.341 E-score; in the assay with GST-ATAF1 NAC domain it was 0.317 E-score; in assay [1], 0.465 E-score; with GST-NAP(1-166) it was 0.341 E-score. For the same sequence, the binding signal in the assay with GST-NST2(1-184) came to 0.229 E-score; with GST-SND1(1-203), 0.29 E-score; with GST-VND3 NAC domain it was 0.368 E-score; with GST-VND7 NAC domain, 0.38 E-score; in the assay with GST-WRKY1(266-371) it was 0.195 E-score.
